Among the data in PubChem BioAssay AID488969 (Vanderbilt High Throughput Screening Facility, 2010) are z-score values, retold here.

The full ranking holds about 110,000 compounds; the median of “z-score” is about -0.1, and the highest 2% start at about 2. What follows is part of a selection rich in the highest values, with near analogues and random picks from the rest. The source made the active and inactive calls.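 How the source made its calls: active means z-score in the third read window above 3 or below -3; inactive means the rest.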

Metabotropic glutamate receptor 8 (Rattus norvegicus), sequence (P70579 whole entry, looked up): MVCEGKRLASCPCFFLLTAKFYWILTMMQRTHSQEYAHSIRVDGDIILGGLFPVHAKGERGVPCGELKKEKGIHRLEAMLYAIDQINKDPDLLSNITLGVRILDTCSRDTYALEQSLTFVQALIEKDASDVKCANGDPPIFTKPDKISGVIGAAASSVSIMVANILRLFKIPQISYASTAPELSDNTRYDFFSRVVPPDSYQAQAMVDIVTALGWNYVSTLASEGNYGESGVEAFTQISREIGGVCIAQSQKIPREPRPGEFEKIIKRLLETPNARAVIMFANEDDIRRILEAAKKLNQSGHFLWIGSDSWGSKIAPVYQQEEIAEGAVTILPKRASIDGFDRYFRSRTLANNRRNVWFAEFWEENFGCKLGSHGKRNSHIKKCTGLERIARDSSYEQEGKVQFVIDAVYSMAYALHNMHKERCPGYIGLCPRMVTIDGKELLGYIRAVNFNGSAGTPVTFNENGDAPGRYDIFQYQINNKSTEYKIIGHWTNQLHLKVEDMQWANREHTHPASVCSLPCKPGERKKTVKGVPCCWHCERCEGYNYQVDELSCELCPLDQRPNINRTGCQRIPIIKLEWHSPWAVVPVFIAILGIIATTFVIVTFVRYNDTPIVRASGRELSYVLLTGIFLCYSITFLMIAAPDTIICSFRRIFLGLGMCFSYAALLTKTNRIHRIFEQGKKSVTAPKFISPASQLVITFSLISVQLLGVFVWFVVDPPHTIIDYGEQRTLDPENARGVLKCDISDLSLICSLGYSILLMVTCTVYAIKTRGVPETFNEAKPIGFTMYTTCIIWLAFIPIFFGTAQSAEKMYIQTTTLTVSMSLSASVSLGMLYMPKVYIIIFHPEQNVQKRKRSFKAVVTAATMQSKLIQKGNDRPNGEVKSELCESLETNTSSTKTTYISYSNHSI

The experiment addresses Metabotropic glutamate receptor 8 (Rattus norvegicus) (UniProt P70579). The experiment in a line: mGluR8 Gi/Go-coupled signaling modulation – cell-based, rat, thallium flux, HTS, primary screen (AID 488969). As to conditions: HEK293 rat mGluR8, GIRK (G protein-gated inwardly rectifying potassium channel) thallium flux, FluoZin2; at 10 µM; stronger effect = higher value; submaximal glutamate (EC20) added with thallium.
In turn, `CC(C)=CCC/C(C)=C/C=N/NC(=O)c1ccccc1[N+](=O)[O-]` registered a z-score of -0.0423. As for `C=CCOc1cccc(C2/C(=C(/O)c3ccc(C)cc3)C(=O)C(=O)N2CCN2CCOCC2)c1` (stereo not given), the z-score is 3.31 (active). The figure for `COc1ccc(C2C(C(=O)c3ccco3)=C(O)C(=O)N2CCOCCO)cc1OC` (stereo not given) is -0.0423; for `C=CCn1c(SCC(=O)NCCc2ccccc2)nnc1C(C)NC(=O)c1cccs1` (stereo not given) it is 0.0814; for `CCOC(=O)c1c(C)[nH]c(C(=O)OCCOc2ccccc2C)c1C` it is -0.0787. In turn, `CCOc1ccc(N=Cc2c(C)[nH]n(-c3nc4ccccc4[nH]3)c2=O)cc1` had a z-score of 0.0911.

The compound `O=C(Cc1cccs1)Nc1nc2c(ccc3ccccc32)s1` registered a z-score of 0.34. In the case of `Cc1cccc(NC(=S)NC(=O)c2cccs2)n1`, the z-score was 5.04 (active).

`O=C(NCC1CCN(c2ccc(S(=O)(=O)N3CCOCC3)cc2)CC1)c1cccc(Cl)c1` gave a z-score of 0.0384.

In turn, `COc1ccc(/C=C2\SC(c3ccc(C)cc3)=NC2=O)cc1OC` registered a z-score of -1.87.

Consider `O=C1OCCC1Sc1nc2cc(Cl)ccc2n1Cc1ccccc1` (stereo not given), for which the z-score is 6.69 (active).

As for `C=CCNC(=O)c1ccc(-c2nc(-c3ccccc3)cs2)cc1`, the z-score is 0.133. In turn, `CC1=CC(C)(C)N(C(=O)CSc2ncn[nH]2)c2ccc(C)cc21` returned a z-score of 0.223.

With `O=[N+]([O-])c1cccc(S(=O)(=O)N2CCC(c3nc(-c4ccncc4)no3)CC2)c1`, the z-score was -0.207. `CCOc1cc(C(=O)OCC(=O)c2c(C)[nH]c3ccccc23)ccc1OCC(=O)N1CCOCC1` showed a z-score of -0.335. Next, `CC1(C)N=C(N)NC(Nc2ccc(Br)cc2)=N1`: -0.00115; `Cc1cccc(C(=O)CC(=O)c2cc(Cl)ccc2O)c1`: 4.14 (active).

In the case of `COc1ccccc1C(=O)NNC(=O)c1cccc(F)c1`, the z-score is -0.0578.

Compound `COc1ccc(N/C(C)=C2/C(=O)C(=O)N(CCO)C2c2ccc([N+](=O)[O-])cc2)cc1` (stereo not given) registered a z-score of -0.701. Regarding `CCCc1cc(=O)[nH]c(SCCOC(=O)c2ccccc2)n1`, the z-score is -0.349.

The compound `Cc1cc(C)n(-c2nc3ccccc3nc2N2CCN(C(=O)c3ccc(Cl)cc3)CC2)n1` gave a z-score of -1.16.

Compound `S=C(NCc1ccco1)Nc1cc(Cl)c(Cl)cc1Cl` registered a z-score of 0.256. Compound `Cc1cccc(-c2n[nH]c(=S)n2Cc2ccccc2)c1` yielded a z-score of 1.74.

The compound `CCCCn1c(-c2csc3ccccc23)n[nH]c1=S` displayed a z-score of 2.3. In turn, `CC(C)(C)c1cnnn1-c1ccc(-c2csc(N)n2)cc1` yielded a z-score of -0.0644. As to `COc1ccc(-c2csc(Nc3ccc(S(N)(=O)=O)cc3)n2)cc1`, the z-score was -0.213.

In the case of `O=C(Cc1c[nH]c2ccccc12)NCc1ccc(Cl)cc1`, the z-score is 0.348.

For `CSc1nc(-c2ccccc2)[nH]c(=S)c1C(C)=O`, the z-score is 7.43 (active).

Compound `COc1ccc(NC(=S)Nc2cccc3cnccc23)cc1` returned a z-score of -0.198.

`Cc1[nH]c2ccccc2c1C(=O)CN1C(=O)NC2(CC(C)CC(C)(C)C2)C1=O` (stereo not given): the z-score is -0.266. `N#C/C(=C\c1ccc(N2CCOCC2)c([N+](=O)[O-])c1)c1nc2ccccc2[nH]1` displayed a z-score of 2.63. Compound `OCCNc1ncnc2c1ncn2Cc1ccccc1` had a z-score of -0.662. Next, `O=C(O)C1CCCCC1C(=O)NCc1cn2ccccc2n1` (stereo not given): -0.352; `Cc1ccc2nc(SCC(=O)NC3CCCc4ccccc43)[nH]c2c1` (stereo not given): 0.164. `CC(=O)c1cccc(NC(=O)c2ccc(N(Cc3ccccc3)S(C)(=O)=O)cc2)c1` showed a z-score of -0.207. With `Cc1ccc(S(=O)(=O)c2c(C)cc(C)nc2Cl)c(C)c1`, the z-score was 4.41 (active). Compound `O=C(N/N=C/c1ccco1)c1cc([N+](=O)[O-])cc([N+](=O)[O-])c1` gave a z-score of 0.778. The figure for `CCC1CCCCN1S(=O)(=O)c1ccc(S(=O)(=O)N(Cc2ccccn2)CC2CCCO2)cc1` (stereo not given) is -0.251; for `CCOC(=O)/C(C#N)=C\C1=C(N2CCCC2)CC(C)(C)OC1` it is 0.457; for `COc1cccc2sc(Nc3nc(-c4ccccn4)cs3)nc12` it is 5.31 (active).

Take `CN1CCN(CC(=O)N2c3ccccc3C(C)(c3ccc(Cl)cc3)CC2(C)C)CC1` (stereo not given): the z-score is 3.21 (active). As to `CNC(=S)NNC(=O)Cc1ccc(O)cc1`, the z-score is 0.306. Consider `CC1(C)CC(=O)C=C(NC2CCCCCCC2)C1`, for which the z-score amounted to -0.289. The compound `Cc1ccc(Cn2c(SCC(=O)Nc3cc(C)on3)nc3ccccc3c2=O)cc1` returned a z-score of 1.07. With `Cc1nc(N)nc(OCC(F)(F)C(F)F)c1Br`, the z-score amounted to -0.145. For the compound `c1ccc(Oc2cccc(CN3CCCCC3)c2)cc1`, the z-score was -0.282. Consider `CCN(CC)CCCn1c(=S)[nH]c2cc(Cl)ccc2c1=O`, for which the z-score was 4.1 (active). The figure for `CC(C)=NNc1nc(-c2ccccc2)cs1` is -0.203; for `CC(C)CCN1C(=O)CCC1(C)C(=O)NC1CCCCCCC1` (stereo not given) it is -0.383; for `CC1(c2ccccc2)CC(C)(C)N2C(=O)C3(C(C#N)=C(N)Oc4cc(O)ccc43)c3cccc1c32` (stereo not given) it is -0.217. The figure for `Cc1cc(/C=N/NC(N)=O)c(C)c(CO)c1` is -0.0977; for `Cc1ccc(S(=O)(=O)Nc2nc3ccccc3s2)cc1` it is -0.644.

Compound `O=c1c2cc(Br)ccc2[nH]c(=S)n1Cc1cccnc1` registered a z-score of 1.87. For `O=C(/C=C/c1ccc(OCc2ccccc2)c(OCc2ccccc2)c1)c1cccnc1`, the z-score was 0.691. Regarding `Fc1ccc(CCNC(=S)Nc2ccc(F)cc2)cc1`, the z-score was 0.103.

`Cc1ccc(C)c(OCC(=O)N/N=C/c2c(C)nn(-c3ccccc3)c2Cl)c1` had a z-score of 2.98. Next, `Cc1cc(C)cc(C(=O)NCC(=O)OCC(=O)N2c3ccccc3NC(=O)C2(C)C)c1`: -0.138; `C=CCn1c(=N)n(CC(O)COc2ccccc2OC)c2ccccc21` (stereo not given): 1.12; `CCN(CC)CCNC(=O)c1ccc2c(=O)n(C3CCCC3)c(=S)[nH]c2c1`: 0.125. In the case of `N=c1sccn1CC(=O)Nc1cccc2ccccc12`, the z-score was -0.00239. Turning to `O=C1NC(=S)SC1=C1CCCCCC1`, the z-score is 17.1 (active).

As to `CN(C)CC(O)COc1ccc(-c2ccc(C#N)cc2)cc1` (stereo not given), the z-score amounted to 2.48. The figure for `Cc1csc(SCC(=O)Nc2ncc(Cl)c(C)c2Cl)n1` is 0.185; for `CC(C)CNC(=S)NNC(=O)c1ccc(OC(F)F)cc1` it is -0.0885; for `Fc1ccc(-c2nnc3ccc(N4CCc5ccccc5C4)nn23)cc1` it is 2.89. With `O=C(NNS(=O)(=O)c1cccc(Cl)c1Cl)c1cccc(S(=O)(=O)N2CCOCC2)c1`, the z-score stood at -0.174. Take `O=c1c2c(nc3cc(-c4ccccc4)[nH]n13)CCC2`: the z-score is -0.413.

In turn, `Cn1nnc(NC(=O)COc2ccc(C3CCCCC3)cc2)n1` came in with a z-score of 0.85. `O=C(CNC(=S)NC(=O)c1ccco1)c1ccccc1`: the z-score is 6.42 (active). Turning to `CC1CCN(S(=O)(=O)c2ccc3c(c2)oc(=O)n3CC(=O)N2c3ccccc3CC2C)CC1` (stereo not given), the z-score was determined as 0.0729. In the case of `COc1cccc(N/C=C(\C#N)c2ccc(OCCCF)cc2)c1`, the z-score turned out to be 0.135. The compound `CCCc1nc2oc3c(NCCN(C)C)ncnc3c2c2c1CCCC2` came in with a z-score of 0.466. Compound `CCOC(=O)c1c(-c2ccccc2)oc2ccc(O)c(CN(C)C)c12` came in with a z-score of -0.204. Next, `CCC(C)NC(=O)CSc1nc2c(sc(=S)n2Cc2ccco2)c(=O)n1-c1ccccc1` (stereo not given): 0.437. As for `Cc1c(C(=O)Oc2ccc(F)cc2)sc2ncn(Cc3cccc(F)c3)c(=O)c12`, the z-score is -0.113. In the case of `COc1ccc(NC(=O)N2CC(C)OC(C)C2)cc1OC` (stereo not given), the z-score was determined as -0.307. Take `CS(=O)(=O)c1ccc2nc(NC(=O)C3COc4ccccc4O3)sc2c1` (stereo not given): the z-score is 0.303. For the compound `O=C(NC(=S)N(Cc1ccccc1)Cc1ccccc1)C1CCCCC1`, the z-score was 0.526.

For `CCC(=O)Nc1cccc(NC(=S)NC(=O)c2ccccc2)c1`, the z-score was -0.455. Regarding `CCOC(=O)c1c(NS(=O)(=O)Cc2ccccc2)sc2c1CCCC2`, the z-score was 17.1 (active). Take `N/C(=N\c1nc2c(c(=O)[nH]1)CCC2)Nc1ccccc1`: the z-score is 0.214. As to `CN1CCN(CC(O)COCc2ccc3c(c2)OCO3)CC1` (stereo not given), the z-score is 0.1. In turn, `Cc1nc(NCCc2ccccc2F)c(C#N)c(C)c1[N+](=O)[O-]` showed a z-score of 0.24. In the case of `O=C(Nc1nc(=S)ss1)c1ccc(Cl)cc1Cl`, the z-score is 4.46 (active). On to `CCCCNC(=O)c1ccc(N2CCC3(CC2)OCCO3)c([N+](=O)[O-])c1`, for which the z-score was -0.757. As to `CCN(CC)S(=O)(=O)c1cc(NC(=O)Cn2cnc3ccccc3c2=O)ccc1C`, the z-score was 3.32 (active).

As to `CSC1=N/C(=C\c2ccc(Br)o2)C(=O)S1`, the z-score was 3.73 (active). `Cc1ccccc1Nc1nc(-c2ccccc2)c(C(=O)Nc2cccnc2)s1` displayed a z-score of 0.177.

The compound `CCOc1ccc2c(c1)C(C)=CC(C)(C)N2C(=O)Nc1ccccc1F` showed a z-score of -0.0976. `N#CCc1ccc(C(=O)c2ccccc2)s1`: the z-score was -0.167. `CCCNc1cc(C)c(C#N)c2nc3ccccc3n12`: the z-score is -1.34. With `S=C(Nc1ccccc1Oc1ccccc1)Nc1cccc(Cl)c1Cl`, the z-score was 4.09 (active). In the case of `O=C(NC(=S)NCCN1CCOCC1)c1ccccc1Br`, the z-score turned out to be 0.00751. As to `Cc1sc2ncnc(NCCc3ccc(S(N)(=O)=O)cc3)c2c1C`, the z-score was 0.0936. Next, `CCC(C)NC(=O)c1ccccc1NC(=O)Nc1ccccc1` (stereo not given): 6.32 (active); `COc1cc2c(cc1NC(=O)Nc1ccccc1)oc1ccccc12`: -0.0976. With `CCSc1nnc(NC(=O)C(C)Sc2nc3ccccc3[nH]2)s1` (stereo not given), the z-score is 1.73.

The compound `Cc1ccc2cc3cc(C(=O)N4CCN(Cc5ccccc5)CC4)sc3nc2c1` displayed a z-score of 0.586. As to `O=C(Cc1cccs1)NNC(=S)NC(=O)c1ccccc1`, the z-score was determined as 0.646. In the case of `COc1ccc(S(=O)(=O)N2CCC(C(=O)N3CCN(c4ccccc4OC)CC3)CC2)cc1`, the z-score was -0.274. The figure for `Clc1ccc(OCc2cc(-c3ccccc3)no2)c(Cl)c1` is -0.0969; for `O=[N+]([O-])c1cccc(C(=Nc2ccc(Cl)cc2)NO)c1` it is -0.259.

`CCOc1cc(C2NN=C(c3ccccc3)S2)ccc1OCc1ccccc1Cl` (stereo not given) had a z-score of 0.78. Turning to `CCN(CC)CCn1cnc2c([nH]c3cccc(OC)c32)c1=O`, the z-score was -0.0646. Compound `Cc1c(C(=O)NCC2COc3ccccc3O2)oc2ccc(S(=O)(=O)N(C)C3CCCCC3)cc12` (stereo not given) gave a z-score of -0.0918. The figure for `COc1ccc(-c2cc(C(F)(F)F)c(C#N)c(SCC(=O)Nc3nc(C)co3)n2)cc1` is -0.185; for `S=c1nc(-c2ccccc2)n(Cc2ccco2)c2c1CCCC2` it is 2.16; for `CCOc1ccc(N2C(=O)/C(=C/c3cccs3)N(CC(=O)OC)C2=S)cc1` it is -0.17.

Compound `CCc1ccc(NC(=O)CCn2c(=O)oc3ccccc32)cc1` showed a z-score of 0.0251. The figure for `CC1CCN(c2cc(N3CCOCC3)c(F)cc2[N+](=O)[O-])CC1` is -0.674; for `CCc1nc(N2CCN(S(=O)(=O)c3ccc(Br)cc3)CC2)c2c(C)c(C)sc2n1` it is -0.0531; for `O=[N+]([O-])c1cc(/C=N/N2CCN(c3ccccc3)CC2)ccc1Cl` it is 2.02. `O=C(NN=C1c2ccccc2-c2ccccc21)c1ccccc1Br`: the z-score was 5.82 (active). As to `O=C(N/N=C/c1ccc(O)cc1)/C(=C/c1ccccc1)CCO`, the z-score was -0.0513.

Turning to `CCn1c(-c2cc(-c3ccccc3OC)nc3ccccc23)n[nH]c1=S`, the z-score was 0.152.
